Consider 39 sequences from PMC7862700, “An all-to-all approach to the identification of sequence-specific readers for epigenetic DNA modifications on cytosine”.

ETV5, sequence (P41161 whole entry, the tested form may be a part): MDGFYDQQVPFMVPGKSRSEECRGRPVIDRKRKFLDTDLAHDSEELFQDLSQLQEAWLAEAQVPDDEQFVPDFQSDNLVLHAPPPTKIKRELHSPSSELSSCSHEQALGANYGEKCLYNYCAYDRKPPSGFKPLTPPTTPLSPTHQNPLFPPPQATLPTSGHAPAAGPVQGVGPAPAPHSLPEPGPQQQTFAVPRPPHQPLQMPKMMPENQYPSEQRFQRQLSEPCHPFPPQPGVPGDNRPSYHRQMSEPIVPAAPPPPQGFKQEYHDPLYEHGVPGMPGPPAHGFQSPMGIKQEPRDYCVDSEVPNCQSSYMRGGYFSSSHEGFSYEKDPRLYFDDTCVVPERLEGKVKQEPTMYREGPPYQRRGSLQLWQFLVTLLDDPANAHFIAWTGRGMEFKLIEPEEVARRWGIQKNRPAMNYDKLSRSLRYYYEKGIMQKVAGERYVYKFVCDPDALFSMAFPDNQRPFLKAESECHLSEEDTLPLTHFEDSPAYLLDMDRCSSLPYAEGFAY
HSF1, sequence (Q00613 whole entry): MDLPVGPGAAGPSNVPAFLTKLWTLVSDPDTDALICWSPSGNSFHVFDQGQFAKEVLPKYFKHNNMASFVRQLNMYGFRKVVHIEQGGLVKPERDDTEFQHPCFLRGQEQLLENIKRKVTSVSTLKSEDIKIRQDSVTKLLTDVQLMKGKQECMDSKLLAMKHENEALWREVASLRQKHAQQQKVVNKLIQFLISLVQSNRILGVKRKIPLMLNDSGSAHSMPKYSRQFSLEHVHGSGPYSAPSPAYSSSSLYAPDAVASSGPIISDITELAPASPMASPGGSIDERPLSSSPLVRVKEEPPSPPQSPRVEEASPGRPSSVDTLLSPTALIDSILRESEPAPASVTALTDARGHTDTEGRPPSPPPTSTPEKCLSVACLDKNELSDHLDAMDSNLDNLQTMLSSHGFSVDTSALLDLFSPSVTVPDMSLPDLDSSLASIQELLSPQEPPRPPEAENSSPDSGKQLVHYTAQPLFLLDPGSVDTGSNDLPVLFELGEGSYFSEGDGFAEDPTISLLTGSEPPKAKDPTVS

The first test has as its target ETV5 (Homo sapiens, UniProt P41161 1-510). The test can be described thus: DAPPL (digital affinity profiling via proximity ligation, sequencing); 10 mM Tris-HCl pH 7.5, 50 mM NaCl, 1 mM DTT, 4% glycerol, room temperature, 30 min; GST-TFs on glutathione beads, 16-mer random dsDNA library, 0.1% formaldehyde crosslink after washing; high values mean tight binding. The settings on record: protein: recombinant; tags: N-terminal GST; dsDNA, one strand shown. The method in brief: (§1)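 Human transcription factors were made in yeast as GST fusions, captured on glutathione beads and barcoded with DNA. With a tag-only sample included, the pool was incubated with 200 nmole of a random double-stranded 16-mer DNA library in Tris/NaCl/DTT/glycerol buffer at room temperature for 30 min, then crosslinked with 0.1% formaldehyde after washing, ligated by proximity, amplified and sequenced. For binding signal, each hexamer's read frequency for a factor is divided by its frequency for the tag-only sample.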
On to GACCTC, for which the binding signal is 1.42 fold enrichment (6-mer frequency, TF over GST control).
With CGTTCC, the binding signal is 1.47 fold enrichment (6-mer frequency, TF over GST control).
Take ACTGGC: the binding signal was 1.11 fold enrichment (6-mer frequency, TF over GST control).
Still for that read-out and setting: under ATGGAC stands 1.3 fold enrichment (6-mer frequency, TF over GST control); under CAATTG, 1.2 fold enrichment (6-mer frequency, TF over GST control).
As for TGCCGA, the binding signal was 1.19 fold enrichment (6-mer frequency, TF over GST control).
The same measure, in the same setting: under ACTCAC stands 1.18 fold enrichment (6-mer frequency, TF over GST control); under GCCTCA, 1.22 fold enrichment (6-mer frequency, TF over GST control).
Take CGACCC: the binding signal is 1.3 fold enrichment (6-mer frequency, TF over GST control).
Regarding CCACGC, the binding signal was 1.15 fold enrichment (6-mer frequency, TF over GST control).
The same measure, in the same setting: to TGTTCA belongs 1.18 fold enrichment (6-mer frequency, TF over GST control); to GAAAAA, 1.13 fold enrichment (6-mer frequency, TF over GST control); to TGTACA, 1.17 fold enrichment (6-mer frequency, TF over GST control).
For CGTCCT, the binding signal was 1.32 fold enrichment (6-mer frequency, TF over GST control).
With GAAGCA, the binding signal was 1.41 fold enrichment (6-mer frequency, TF over GST control).
Take ACTGCC: the binding signal was 1.38 fold enrichment (6-mer frequency, TF over GST control).
With TGCGTA, the binding signal is 1.12 fold enrichment (6-mer frequency, TF over GST control).
Same read-out and setting: under CGCGTC stands 1.06 fold enrichment (6-mer frequency, TF over GST control); under CCGACA, 1.24 fold enrichment (6-mer frequency, TF over GST control); under GCGTTC, 1.17 fold enrichment (6-mer frequency, TF over GST control).
With GTACAT, the binding signal was 1.37 fold enrichment (6-mer frequency, TF over GST control).
In the case of CGACAT, the binding signal is 1.26 fold enrichment (6-mer frequency, TF over GST control).
On the same count and under the same terms, under CCTGCA stands 1.39 fold enrichment (6-mer frequency, TF over GST control).
Regarding TGCAAC, the binding signal was 1.3 fold enrichment (6-mer frequency, TF over GST control).
Take TGCCCC: the binding signal is 1.24 fold enrichment (6-mer frequency, TF over GST control).
Still for that read-out and setting: to TGACAT belongs 1.26 fold enrichment (6-mer frequency, TF over GST control).
Consider CCGTAC, for which the binding signal is 1.33 fold enrichment (6-mer frequency, TF over GST control).
Still for that read-out and setting: under TGAAAC stands 1.33 fold enrichment (6-mer frequency, TF over GST control); under ACTGCG, 1.21 fold enrichment (6-mer frequency, TF over GST control); under CCCTCA, 1.18 fold enrichment (6-mer frequency, TF over GST control).
The same measure, in the same setting: under TGACCA stands 1.23 fold enrichment (6-mer frequency, TF over GST control); under TCTGAC, 1.15 fold enrichment (6-mer frequency, TF over GST control); under ACGAAC, 1.22 fold enrichment (6-mer frequency, TF over GST control).
Still for that read-out and setting: under GAAGTT stands 1.66 fold enrichment (6-mer frequency, TF over GST control); under CCGGCA, 1.47 fold enrichment (6-mer frequency, TF over GST control); under ACCGTC, 1.12 fold enrichment (6-mer frequency, TF over GST control).
As to CTGCCA, the binding signal was 1.15 fold enrichment (6-mer frequency, TF over GST control).
Still for that read-out and setting: to GTCTCT belongs 1.14 fold enrichment (6-mer frequency, TF over GST control).
For the sequence GAAACT, the binding signal was 1.28 fold enrichment (6-mer frequency, TF over GST control).

The next test concerns the target HSF1 (Homo sapiens, UniProt Q00613 1-529). The description is as above. The settings on record: protein: recombinant; tags: N-terminal GST; chain copies: 3; dsDNA, one strand shown. The method in brief:
as §1
For the sequence GACCTC, the binding signal is 1.17 fold enrichment (6-mer frequency, TF over GST control).
Take CGTTCC: the binding signal was 1.44 fold enrichment (6-mer frequency, TF over GST control).
On to ACTGGC, for which the binding signal was 1.07 fold enrichment (6-mer frequency, TF over GST control).
Same read-out and setting: under ATGGAC stands 1.01 fold enrichment (6-mer frequency, TF over GST control); under CAATTG, 1.04 fold enrichment (6-mer frequency, TF over GST control).
Regarding TGCCGA, the binding signal is 1.07 fold enrichment (6-mer frequency, TF over GST control).
As for ACTCAC, the binding signal is 1.07 fold enrichment (6-mer frequency, TF over GST control).
On the same count and under the same terms, under GCCTCA stands 1.05 fold enrichment (6-mer frequency, TF over GST control); under CGACCC, 1.03 fold enrichment (6-mer frequency, TF over GST control).
Consider CCACGC, for which the binding signal was 1.05 fold enrichment (6-mer frequency, TF over GST control).
On the same count and under the same terms, under TGTTCA stands 1.09 fold enrichment (6-mer frequency, TF over GST control).
On the same count and under the same terms, to GAAAAA belongs 1.41 fold enrichment (6-mer frequency, TF over GST control); to TGTACA, 1.01 fold enrichment (6-mer frequency, TF over GST control).
On the same count and under the same terms, to CGTCCT belongs 1.08 fold enrichment (6-mer frequency, TF over GST control).
As to GAAGCA, the binding signal was 1.06 fold enrichment (6-mer frequency, TF over GST control).
Take ACTGCC: the binding signal was 1.06 fold enrichment (6-mer frequency, TF over GST control).
The same measure, in the same setting: under TGCGTA stands 1.06 fold enrichment (6-mer frequency, TF over GST control).
The same measure, in the same setting: to CGCGTC belongs 1.02 fold enrichment (6-mer frequency, TF over GST control); to CCGACA, 1.03 fold enrichment (6-mer frequency, TF over GST control).
On the same count and under the same terms, under GCGTTC stands 1.1 fold enrichment (6-mer frequency, TF over GST control); under GTACAT, 1.04 fold enrichment (6-mer frequency, TF over GST control); under CGACAT, 1.07 fold enrichment (6-mer frequency, TF over GST control).
As for CCTGCA, the binding signal is 1.11 fold enrichment (6-mer frequency, TF over GST control).
TGCAAC: the binding signal was 1.06 fold enrichment (6-mer frequency, TF over GST control).
Consider TGCCCC, for which the binding signal was 1.01 fold enrichment (6-mer frequency, TF over GST control).
Same read-out and setting: under TGACAT stands 1.01 fold enrichment (6-mer frequency, TF over GST control); under CCGTAC, 1.06 fold enrichment (6-mer frequency, TF over GST control); under TGAAAC, 1.13 fold enrichment (6-mer frequency, TF over GST control).
On the same count and under the same terms, under ACTGCG stands 1.06 fold enrichment (6-mer frequency, TF over GST control); under CCCTCA, 1.03 fold enrichment (6-mer frequency, TF over GST control); under TGACCA, 1.05 fold enrichment (6-mer frequency, TF over GST control).
For TCTGAC, the binding signal is 1.07 fold enrichment (6-mer frequency, TF over GST control).
For the sequence ACGAAC, the binding signal was 1.19 fold enrichment (6-mer frequency, TF over GST control).
With GAAGTT, the binding signal is 1.39 fold enrichment (6-mer frequency, TF over GST control).
Take CCGGCA: the binding signal is 1.01 fold enrichment (6-mer frequency, TF over GST control).
On the same count and under the same terms, to ACCGTC belongs 1.13 fold enrichment (6-mer frequency, TF over GST control); to CTGCCA, 1 fold enrichment (6-mer frequency, TF over GST control); to GTCTCT, 1.12 fold enrichment (6-mer frequency, TF over GST control).
For the sequence GAAACT, the binding signal is 1.32 fold enrichment (6-mer frequency, TF over GST control).

The target in another test is T1, SPIC (Homo sapiens, UniProt Q8N5J4 1-248).
T1 sequence: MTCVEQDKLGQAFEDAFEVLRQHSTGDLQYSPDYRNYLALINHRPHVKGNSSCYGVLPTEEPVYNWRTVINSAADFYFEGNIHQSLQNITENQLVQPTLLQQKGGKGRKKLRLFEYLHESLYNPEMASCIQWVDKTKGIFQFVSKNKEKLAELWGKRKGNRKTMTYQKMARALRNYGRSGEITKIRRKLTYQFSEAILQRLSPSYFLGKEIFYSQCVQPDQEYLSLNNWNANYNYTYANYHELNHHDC
The description is as above. The settings on record: protein: recombinant; tags: N-terminal GST; dsDNA, one strand shown. The method in brief:
as §1
As to GACCTC, the binding signal was 1.18 fold enrichment (6-mer frequency, TF over GST control).
CGTTCC: the binding signal was 1.51 fold enrichment (6-mer frequency, TF over GST control).
The same measure, in the same setting: to ACTGGC belongs 1.28 fold enrichment (6-mer frequency, TF over GST control).
The same measure, in the same setting: under ATGGAC stands 1.34 fold enrichment (6-mer frequency, TF over GST control).
Still for that read-out and setting: to CAATTG belongs 1.28 fold enrichment (6-mer frequency, TF over GST control).
Take TGCCGA: the binding signal was 1.37 fold enrichment (6-mer frequency, TF over GST control).
Still for that read-out and setting: to ACTCAC belongs 1.25 fold enrichment (6-mer frequency, TF over GST control); to GCCTCA, 1.21 fold enrichment (6-mer frequency, TF over GST control).
Still for that read-out and setting: to CGACCC belongs 1.23 fold enrichment (6-mer frequency, TF over GST control).
As to CCACGC, the binding signal is 1.14 fold enrichment (6-mer frequency, TF over GST control).
On the same count and under the same terms, to TGTTCA belongs 1.17 fold enrichment (6-mer frequency, TF over GST control); to GAAAAA, 1.15 fold enrichment (6-mer frequency, TF over GST control); to TGTACA, 1.45 fold enrichment (6-mer frequency, TF over GST control).
Still for that read-out and setting: to CGTCCT belongs 1.27 fold enrichment (6-mer frequency, TF over GST control); to GAAGCA, 1.19 fold enrichment (6-mer frequency, TF over GST control).
With ACTGCC, the binding signal is 1.61 fold enrichment (6-mer frequency, TF over GST control).
As to TGCGTA, the binding signal was 1.11 fold enrichment (6-mer frequency, TF over GST control).
In the case of CGCGTC, the binding signal was 1.39 fold enrichment (6-mer frequency, TF over GST control).
Turning to CCGACA, the binding signal was 1.34 fold enrichment (6-mer frequency, TF over GST control).
Same read-out and setting: under GCGTTC stands 1.11 fold enrichment (6-mer frequency, TF over GST control); under GTACAT, 1.36 fold enrichment (6-mer frequency, TF over GST control); under CGACAT, 1.32 fold enrichment (6-mer frequency, TF over GST control).
Still for that read-out and setting: under CCTGCA stands 1.15 fold enrichment (6-mer frequency, TF over GST control); under TGCAAC, 1.19 fold enrichment (6-mer frequency, TF over GST control); under TGCCCC, 1.41 fold enrichment (6-mer frequency, TF over GST control).
Turning to TGACAT, the binding signal is 1.07 fold enrichment (6-mer frequency, TF over GST control).
Same read-out and setting: under CCGTAC stands 1.18 fold enrichment (6-mer frequency, TF over GST control).
Regarding TGAAAC, the binding signal was 1.27 fold enrichment (6-mer frequency, TF over GST control).
In the case of ACTGCG, the binding signal was 1.14 fold enrichment (6-mer frequency, TF over GST control).
Same read-out and setting: under CCCTCA stands 1.06 fold enrichment (6-mer frequency, TF over GST control).
In the case of TGACCA, the binding signal is 1.06 fold enrichment (6-mer frequency, TF over GST control).
Regarding TCTGAC, the binding signal is 1.04 fold enrichment (6-mer frequency, TF over GST control).
As to ACGAAC, the binding signal is 1.07 fold enrichment (6-mer frequency, TF over GST control).
For GAAGTT, the binding signal is 1.76 fold enrichment (6-mer frequency, TF over GST control).
Same read-out and setting: to CCGGCA belongs 1.32 fold enrichment (6-mer frequency, TF over GST control); to ACCGTC, 1.2 fold enrichment (6-mer frequency, TF over GST control); to CTGCCA, 1.18 fold enrichment (6-mer frequency, TF over GST control).
Still for that read-out and setting: to GTCTCT belongs 1.33 fold enrichment (6-mer frequency, TF over GST control).
Take GAAACT: the binding signal is 1.25 fold enrichment (6-mer frequency, TF over GST control).
